Reference: PubChem BioAssay (NCATS)
Records with an inconclusive call do not appear. Values without a mark were called inactive. Active and inactive are the calls of the source. Calls follow the shape of the full dose curve.

test: Primary qHTS for inhibitors of SARS-S pseudo-typed particle cell entry (AID 1479145); details: SARS-S pseudotyped particle cell entry, luciferase reporter; series mostly up to 57.1 µM; activity change, negative = inhibition: at the top concentration; also: nearly all actives have a fitted effect of over 45% in size
% is scaled to controls: 0 for no effect and ±100 for the full control effect; potency is read from the fitted curve at half-maximal effect.

SMILES | outcome | activity change, negative = inhibition [%] | Potency
NS(=O)(=O)c1cc2c(cc1Cl)NC=NS2(=O)=O | inactive |  | 
O=C(O)CCNC(=O)c1ccc(N=Nc2ccc(O)c(C(=O)O)c2)cc1 |  | -3.59 | 
CN(C)c1cc(NC(=O)CNC(C)(C)C)c(O)c2c1C[C@@H]1C[C@H]3[C@H](N(C)C)C(=O)C(C(N)=O)=C(O)[C@@]3(O)C(=O)C1=C2O |  | -21.8 | 
COC(=O)C1=C(C)NC(C)=C(C(=O)OCC(C)C)C1c1ccccc1[N+](=O)[O-] (stereo not drawn) |  |  | 35.5 µM (active)
CC[C@@]1(O)C(=O)OCc2c1cc1n(c2=O)Cc2cc3c(CN(C)C)c(O)ccc3nc2-1 |  |  | 3.16 µM (active)
Nc1nc(N)c2nc(-c3ccccc3)c(N)nc2n1 |  | -8.42 | 
CC(C)(O)c1ccccc1CC[C@@H](SCC1(CC(=O)O)CC1)c1cccc(/C=C/c2ccc3ccc(Cl)cc3n2)c1 | inactive |  | 
N=c1nc(N2CCCCC2)cc(N)n1O | inactive |  | 
COC(c1ccccc1)(c1ccccc1)[C@H](Oc1nc(C)cc(C)n1)C(=O)O |  | -4.01 | 
Clc1ccc(C(c2ccccc2Cl)C(Cl)Cl)cc1 (stereo not drawn) |  | 0.293 | 
O=C(O)c1cn(C2CC2)c2cc(N3CCNCC3)c(F)cc2c1=O | inactive |  | 
O=C1NC(c2ccccc2)(c2ccccc2)C(=O)N1COP(=O)(O)O | inactive |  | 
CCN1CCN(C(=O)N[C@@H](C(=O)N[C@@H]2C(=O)N3C(C(=O)O)=C(CSc4nnnn4C)CS[C@H]23)c2ccc(O)cc2)C(=O)C1=O | inactive |  | 
Cc1cn[nH]c1 |  | -0.224 | 
CCCN(CCC)CCc1cccc2c1CC(=O)N2 |  | -13 | 
C1N2CN3CN1CN(C2)C3 | inactive |  | 
CN/C(=C\[N+](=O)[O-])NCCSCc1ccc(CN(C)C)o1 | inactive |  | 
COc1ccccc1Oc1c(NS(=O)(=O)c2ccc(C(C)(C)C)cc2)nc(-c2ncccn2)nc1OCCO |  | -34.8 | 
CC(C)OC(=O)C(C)(C)Oc1ccc(C(=O)c2ccc(Cl)cc2)cc1 |  | 1.98 | 
CN(C)CCc1c[nH]c2ccc(CS(=O)(=O)N3CCCC3)cc12 |  | -15.1 | 
CCCC(CCC)C(=O)O | inactive |  | 
CC(=O)OCC(CCn1cnc2cnc(N)nc21)COC(C)=O |  | -12.1 | 
NC(=O)NO | inactive |  | 
